Usually AC50 stands for the midpoint of the concentration-response curve, whichever way the signal moves.

“And” between values parts separate entries of the source, which are not always exact repeats. Equal values may be shown once. Inconclusive results are not listed. Some structures have more than one record in an assay (separate samples or runs), and their calls can disagree. The source made the active and inactive calls. How the source made its calls, unless noted: active means hit-call score of the fitted dose curve at least 0.9, where 1 is the maximum; inactive means score below 0.9.

Results on six molecules are retold here after PubChem BioAssay (EPA / NIEHS).

Experiment [1] is described as follows: ATG_NFI_CIS: Attagene CIS-FACTORIAL HepG2 Assay for human Nuclear Factor I (NFI) (AID 2282989). Particulars: HepG2 cis-regulatory reporter, NFI response element transcription; actives raise or lower the signal. The gist of the method: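 Transfected HepG2 liver cells, exposed 24 h, supplied total RNA for oligo(dT) reverse transcription and reporter-specific PCR. Labelled, HpaI-cut fragments were sized by capillary electrophoresis; DMSO set the baseline for bidirectional fitting.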

In experiment [2] the target is Myc proto-oncogene protein (Homo sapiens) (UniProt P01106). Kind of experiment: ATG_Myc_CIS: Attagene CIS-FACTORIAL HepG2 Assay for human Myelocytomatosis (Myc) Proto-Oncogene Transcription Factor (AID 2282990). Particulars: HepG2, Attagene cis-reporter transcription factor activity; actives raise or lower the signal. The gist of the method: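 HepG2, transient MRTU transfection (cis promoters, endogenous TFs); 24 h dosing; TriZol RNA → oligo(dT) RT → PCR → 6-FAM primer extension → HpaI cut → CE. Bidirectional fit vs DMSO.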
Myc proto-oncogene protein (Homo sapiens), sequence (P01106 whole entry, looked up): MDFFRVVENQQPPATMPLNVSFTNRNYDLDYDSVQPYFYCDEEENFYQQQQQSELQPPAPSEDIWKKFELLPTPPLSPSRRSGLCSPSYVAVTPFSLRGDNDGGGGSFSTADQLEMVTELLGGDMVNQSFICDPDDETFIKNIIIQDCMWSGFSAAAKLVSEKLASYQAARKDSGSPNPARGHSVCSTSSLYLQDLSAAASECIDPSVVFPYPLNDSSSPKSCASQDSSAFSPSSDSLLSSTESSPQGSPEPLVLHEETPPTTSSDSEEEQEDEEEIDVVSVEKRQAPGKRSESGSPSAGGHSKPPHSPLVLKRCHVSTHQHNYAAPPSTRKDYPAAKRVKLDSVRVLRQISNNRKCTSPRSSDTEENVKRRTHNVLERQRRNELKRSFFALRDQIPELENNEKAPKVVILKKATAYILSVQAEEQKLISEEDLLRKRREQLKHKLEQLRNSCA

The nature of experiment [3]: ATG_NRF2_ARE_CIS: Attagene CIS-FACTORIAL HepG2 Assay for human Nuclear Factor Erythroid 2 Related Factor 2 (NFR2) response to Antioxidant Response Elements (ARE) (AID 2282992).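 On AC50: reporter mRNA level measured by RT-PCR and capillary electrophoresis fluorescence.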 The conditions noted are these: HepG2 Attagene ARE/NRF2 reporter, transcription factor activity; actives raise or lower the signal. The gist of the method: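 Cis-factorial assay: transfected HepG2 reporter library, 24 h dosing, mRNA readout via RT-PCR/CE; DMSO-referenced bidirectional analysis.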

The nature of experiment [4]: ATG_Oct_MLP_CIS: Attagene CIS-FACTORIAL HepG2 Assay for human Octamer-Binding Transcription Factor (Oct) (AID 2282993). Particulars: HepG2 Attagene cis-factorial Oct reporter, mRNA; actives raise or lower the signal. The method in brief: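 Using HepG2 cells bearing transfected cis-reporter constructs, mRNA induction was read after 24 h by fluorescent RT-PCR and capillary electrophoresis, with DMSO defining baseline for gain- or loss-of-signal fits.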

The target in experiment [5] is Cellular tumor antigen p53 (Homo sapiens) (UniProt P04637). Kind of experiment: ATG_p53_CIS: Attagene CIS-FACTORIAL HepG2 Assay for human p53 Transcription Factor (AID 2282994). Particulars: HepG2 p53 cis-element reporter, Attagene mRNA; actives raise or lower the signal. The gist of the method:
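Using HepG2 hepatoma cells carrying cis-acting multiplexed reporters, mRNA induction is detected after a 24 h exposure. Gain- and loss-of-signal responses are fitted relative to DMSO-treated cells.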

Experiment [6] is described as follows: BSK_3C_TissueFactor: BioMAP Diversity Plus: 3C Assay for Tissue Factor Biomarker Activity (AID 2282997). The conditions noted are these: BioMAP 3C HUVEC, tissue factor biomarker readout; actives raise or lower the signal. The method in brief: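 Values derive from bidirectional curve fitting against DMSO of Tissue Factor ELISA signals, taken 24 h after dosing primary human umbilical vein endothelial cells.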

A short description of experiment [7]: BSK_3C_uPAR: BioMAP Diversity Plus: 3C Assay for Urokinase-type plasminogen activator receptor (uPAR) Biomarker Activity (AID 2282998). The conditions noted are these: BioMAP 3C HUVEC, uPAR biomarker ELISA; actives raise or lower the signal. The gist of the method:
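In this endothelial cell-based assay, human umbilical vein primary cells were treated with chemicals and harvested at 24 h. uPAR was quantified using ELISA, with gains or losses fitted relative to DMSO controls.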
(In general: ELISA stands for enzyme-linked immunosorbent assay.)

Experiment [8] in a line: BSK_3C_VCAM1: BioMAP Diversity Plus: 3C Assay for Vascular cell adhesion molecule 1 (VCAM1) Biomarker Activity (AID 2282999). The conditions noted are these: BioMAP 3C HUVEC, VCAM1 ELISA, cytokine-stimulated; actives raise or lower the signal. The method in brief: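 Endothelial cells from human umbilical vein are treated with test chemical. At 24 h, VCAM-1 is measured by ELISA, and responses in either direction are fitted relative to DMSO.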

A short description of experiment [9]: BSK_4H_Eotaxin3: BioMAP Diversity Plus: 4H Assay for Eotaxin 3 Biomarker Activity (AID 2283000).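 On outcome: CCL26 protein level quantified by ELISA in parallel with SRB cytotoxicity check.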 The conditions noted are these: primary human endothelial cells (HUVEC); actives raise or lower the signal. The method in brief: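 Endothelial primary cells (human umbilical vein) exposed to compound for 24 h. ELISA detection of Eotaxin-3.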
The target in experiment [10] is human Peroxisome Proliferator-activated Receptor alpha (PPARa), PPARA (gene 5465) (UniProt Q07869). Kind of experiment: ATG_PPARa_TRANS: Attagene TRANS-FACTORIAL HepG2 Assay for human Peroxisome Proliferator-activated Receptor alpha (PPARa) (AID 2283001; active means hit-call score of the fitted dose curve at least 0.9, where 1 is the maximum;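 on AC50: potency for gain of reporter signal over DMSO so agonist or activator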). The gist of the method:
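Reporter transcripts from GAL4-UAS units in transfected HepG2 were quantified 24 h after dosing. Detection used reverse transcription, PCR, fluorescent primer extension and capillary electrophoresis, with DMSO as baseline.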

Read-out in experiment [11]: Intercellular Adhesion Molecule 1 (ICAM1), ICAM1 (gene 3383)
The experiment can be described thus: BSK_3C_ICAM1: BioMAP Diversity Plus: 3C Assay for Intercellular Adhesion Molecule 1 (ICAM1) Biomarker Activity (AID 2283003). Particulars: primary human endothelial cells (HUVEC); actives raise or lower the signal. The method in brief:
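Human vascular endothelial primary cells, 3C conditions, 24 h treatment. ICAM-1 by ELISA.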

A short description of experiment [12]: BSK_3C_Proliferation: Cell Proliferation Assessment in the BioMAP Diversity Plus: 3C Assay (AID 2283006).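 On AC50: potency may reflect either rise or fall in cell number versus DMSO.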 The conditions noted are these: primary human endothelial cells (HUVEC). The method in brief:
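Proliferation of human vascular endothelial primary cells after 48 h dosing, quantified as SRB-stained protein at 560 nm relative to DMSO.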

Experiment [13] has as its target Peroxisome proliferator-activated receptor gamma (Homo sapiens) (UniProt P37231). Kind of experiment: ATG_PPARg_TRANS: Attagene TRANS-FACTORIAL HepG2 Assay for human Peroxisome Proliferator-activated Receptor-gamma (PPARg) (AID 2283007; active means hit-call score of the fitted dose curve at least 0.9, where 1 is the maximum). The gist of the method:
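Chimeric NR-Gal4 transactivation is measured in transiently transfected HepG2 cells by reporter mRNA induction at 24 h. Detection uses RT-PCR with fluorescent labelling and capillary electrophoresis; DMSO defines baseline.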

The nature of experiment [14]: ATG_NF_kB_CIS: Attagene CIS-FACTORIAL HepG2 Assay for human Nuclear Factor Kappa B (NF-kB) (AID 2282991). Particulars: HepG2 Attagene cis-factorial NF-kB reporter mRNA; actives raise or lower the signal. The method in brief: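 DMSO served as negative control and baseline for bidirectional curve fitting. Transiently transfected HepG2 cells were dosed for 24 h, then reporter transcripts were measured by RT-PCR with capillary electrophoresis detection.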

For experiment [15], the target named is Nuclear receptor subfamily 1 group I member 2 (Homo sapiens) (UniProt O75469). Kind of experiment: ATG_PXR_TRANS: Attagene TRANS-FACTORIAL HepG2 Assay for human Pregnane X Receptor (PXR) (AID 2283008; active means hit-call score of the fitted dose curve at least 0.9, where 1 is the maximum). The gist of the method:
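Fluorescence intensity of FAM-labelled, HpaI-digested reporter amplicons, separated by capillary electrophoresis, quantifies induction. HepG2 cells with PXR-Gal4 trans-reporter system were exposed 24 h; DMSO defines baseline.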

Experiment [16] addresses human Retinoic Acid Receptor beta (RARb), RARB (gene 5915) (UniProt P10826). Kind of experiment: ATG_RARb_TRANS: Attagene TRANS-FACTORIAL HepG2 Assay for human Retinoic Acid Receptor beta (AID 2283004; active means hit-call score of the fitted dose curve at least 0.9, where 1 is the maximum). The method in brief: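 HepG2, transient MRTU transfection, NR–Gal4 chimera, 24 h treatment; RT-PCR plus CE fluorescence detection of reporter mRNA; gain of signal vs DMSO.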

Experiment [17] deals with human Retinoic Acid Receptor gamma (RARg), RARG (gene 5916) (UniProt P13631). The experiment can be described thus: ATG_RARg_TRANS: Attagene TRANS-FACTORIAL HepG2 Assay for human Retinoic Acid Receptor gamma (RARg) (AID 2283009; active means hit-call score of the fitted dose curve at least 0.9, where 1 is the maximum). The gist of the method:
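HepG2, RARg-GAL4 TRANS system, 24 h exposure; reporter mRNA by RT-PCR + CE fluorescence; increase over DMSO.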

In experiment [18] the target is human RAR-related Orphan Receptor beta (RORb), RORB (gene 6096) (UniProt Q92753). The experiment can be described thus: ATG_RORb_TRANS: Attagene TRANS-FACTORIAL HepG2 Assay for human RAR-related Orphan Receptor beta (RORb) (AID 2283010; active means hit-call score of the fitted dose curve at least 0.9, where 1 is the maximum). The gist of the method: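 In this TRANS-format test, human HepG2 cells express chimeric NR-Gal4 fusion proteins driving GAL4-UAS reporters. After 24 h dosing, reporter transcripts are measured by fluorescent RT-PCR/capillary electrophoresis, with DMSO as negative control.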
human RAR-related Orphan Receptor beta (RORb), RORB (gene 6096), sequence (Q92753 whole entry, looked up, the tested form may be a part): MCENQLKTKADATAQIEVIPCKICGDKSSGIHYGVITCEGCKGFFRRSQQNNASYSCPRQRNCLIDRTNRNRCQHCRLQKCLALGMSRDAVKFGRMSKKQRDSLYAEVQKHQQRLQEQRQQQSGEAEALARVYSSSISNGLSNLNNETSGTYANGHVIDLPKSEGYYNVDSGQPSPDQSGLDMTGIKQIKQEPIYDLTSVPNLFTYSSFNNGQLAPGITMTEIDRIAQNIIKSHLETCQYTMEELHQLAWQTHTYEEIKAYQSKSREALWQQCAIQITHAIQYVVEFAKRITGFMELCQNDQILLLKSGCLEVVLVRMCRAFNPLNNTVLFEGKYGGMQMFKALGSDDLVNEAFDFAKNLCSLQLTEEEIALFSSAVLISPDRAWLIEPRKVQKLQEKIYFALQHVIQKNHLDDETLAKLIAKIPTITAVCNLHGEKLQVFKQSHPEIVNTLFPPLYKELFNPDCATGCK

The target in experiment [19] is human Peroxisome Proliferator-activated Receptor delta (PPARd), PPARD (gene 5467) (UniProt Q03181). The experiment can be described thus: ATG_PPARd_TRANS: Attagene TRANS-FACTORIAL HepG2 Assay for human Peroxisome Proliferator-activated Receptor delta (PPARd) (AID 2283002; active means hit-call score of the fitted dose curve at least 0.9, where 1 is the maximum). The gist of the method:
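Transient HepG2 transfection (multiple GAL4-UAS RTUs, chimeric receptor-Gal4); 24 h dosing; total RNA → oligo(dT) RT → PCR → 6-FAM primer extension → HpaI cut → CE. Positive direction vs DMSO.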

Cellular tumor antigen p53 (Homo sapiens), sequence (P04637 whole entry, looked up): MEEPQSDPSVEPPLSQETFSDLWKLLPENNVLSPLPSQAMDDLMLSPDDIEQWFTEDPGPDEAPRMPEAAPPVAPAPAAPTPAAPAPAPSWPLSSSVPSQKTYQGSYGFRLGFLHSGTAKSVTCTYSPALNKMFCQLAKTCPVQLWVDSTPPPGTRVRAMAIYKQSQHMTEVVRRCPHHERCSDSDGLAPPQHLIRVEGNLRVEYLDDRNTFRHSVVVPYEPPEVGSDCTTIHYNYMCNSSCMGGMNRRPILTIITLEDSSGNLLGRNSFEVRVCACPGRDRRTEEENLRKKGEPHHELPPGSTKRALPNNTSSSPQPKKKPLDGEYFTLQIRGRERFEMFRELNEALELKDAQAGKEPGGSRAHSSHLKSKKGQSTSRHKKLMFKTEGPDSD
Peroxisome proliferator-activated receptor gamma (Homo sapiens), sequence (P37231 whole entry, looked up, the tested form may be a part): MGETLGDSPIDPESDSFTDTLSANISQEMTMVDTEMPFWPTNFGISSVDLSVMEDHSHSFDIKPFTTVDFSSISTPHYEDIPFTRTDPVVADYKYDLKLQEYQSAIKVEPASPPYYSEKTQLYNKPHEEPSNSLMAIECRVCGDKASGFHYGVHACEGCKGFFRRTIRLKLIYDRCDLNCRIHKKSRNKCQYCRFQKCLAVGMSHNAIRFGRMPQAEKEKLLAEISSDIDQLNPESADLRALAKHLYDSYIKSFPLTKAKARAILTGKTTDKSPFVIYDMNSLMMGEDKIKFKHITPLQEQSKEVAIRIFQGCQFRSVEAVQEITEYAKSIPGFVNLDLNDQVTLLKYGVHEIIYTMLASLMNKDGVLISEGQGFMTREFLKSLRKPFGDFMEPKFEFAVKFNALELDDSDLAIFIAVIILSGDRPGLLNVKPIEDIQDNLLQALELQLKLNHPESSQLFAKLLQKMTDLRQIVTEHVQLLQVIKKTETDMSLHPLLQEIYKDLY
Nuclear receptor subfamily 1 group I member 2 (Homo sapiens), sequence (O75469 whole entry, looked up, the tested form may be a part): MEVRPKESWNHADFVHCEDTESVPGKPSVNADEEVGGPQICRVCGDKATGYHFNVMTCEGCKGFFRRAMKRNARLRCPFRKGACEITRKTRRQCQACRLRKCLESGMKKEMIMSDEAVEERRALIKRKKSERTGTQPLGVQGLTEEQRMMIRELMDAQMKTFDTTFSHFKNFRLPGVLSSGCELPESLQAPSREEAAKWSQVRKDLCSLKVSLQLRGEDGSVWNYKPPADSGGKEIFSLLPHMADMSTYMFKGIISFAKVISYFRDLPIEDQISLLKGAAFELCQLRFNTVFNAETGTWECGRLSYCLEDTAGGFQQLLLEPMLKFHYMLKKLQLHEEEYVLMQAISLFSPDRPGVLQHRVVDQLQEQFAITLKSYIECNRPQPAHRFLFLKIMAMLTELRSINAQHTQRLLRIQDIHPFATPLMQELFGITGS
human Retinoic Acid Receptor gamma (RARg), RARG (gene 5916), sequence (P13631 whole entry, looked up, the tested form may be a part): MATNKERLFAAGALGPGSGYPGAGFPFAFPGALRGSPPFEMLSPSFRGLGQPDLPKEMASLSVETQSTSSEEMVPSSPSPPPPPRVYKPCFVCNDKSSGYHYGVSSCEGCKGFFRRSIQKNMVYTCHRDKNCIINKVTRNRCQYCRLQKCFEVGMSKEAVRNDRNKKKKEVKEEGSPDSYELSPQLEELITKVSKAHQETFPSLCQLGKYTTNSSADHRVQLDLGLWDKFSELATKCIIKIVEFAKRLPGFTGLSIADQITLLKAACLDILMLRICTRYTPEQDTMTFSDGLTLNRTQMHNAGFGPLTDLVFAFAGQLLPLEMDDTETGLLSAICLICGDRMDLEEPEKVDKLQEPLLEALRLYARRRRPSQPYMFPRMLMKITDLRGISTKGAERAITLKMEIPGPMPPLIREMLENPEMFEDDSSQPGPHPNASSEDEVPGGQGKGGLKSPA
human Peroxisome Proliferator-activated Receptor alpha (PPARa), PPARA (gene 5465), sequence (Q07869 whole entry, looked up, the tested form may be a part): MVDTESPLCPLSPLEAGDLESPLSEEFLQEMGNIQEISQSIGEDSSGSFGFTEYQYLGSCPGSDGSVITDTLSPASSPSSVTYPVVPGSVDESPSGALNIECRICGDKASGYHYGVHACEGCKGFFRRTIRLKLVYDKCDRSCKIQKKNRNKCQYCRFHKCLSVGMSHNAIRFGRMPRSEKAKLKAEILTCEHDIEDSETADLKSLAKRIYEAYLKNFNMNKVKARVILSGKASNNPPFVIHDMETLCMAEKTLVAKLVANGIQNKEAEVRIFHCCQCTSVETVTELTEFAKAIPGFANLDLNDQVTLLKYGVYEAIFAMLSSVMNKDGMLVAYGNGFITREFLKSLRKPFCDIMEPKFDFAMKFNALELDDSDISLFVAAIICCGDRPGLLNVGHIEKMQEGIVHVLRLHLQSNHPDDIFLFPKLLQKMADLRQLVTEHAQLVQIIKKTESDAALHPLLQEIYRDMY
human Peroxisome Proliferator-activated Receptor delta (PPARd), PPARD (gene 5467), sequence (Q03181 whole entry, looked up, the tested form may be a part): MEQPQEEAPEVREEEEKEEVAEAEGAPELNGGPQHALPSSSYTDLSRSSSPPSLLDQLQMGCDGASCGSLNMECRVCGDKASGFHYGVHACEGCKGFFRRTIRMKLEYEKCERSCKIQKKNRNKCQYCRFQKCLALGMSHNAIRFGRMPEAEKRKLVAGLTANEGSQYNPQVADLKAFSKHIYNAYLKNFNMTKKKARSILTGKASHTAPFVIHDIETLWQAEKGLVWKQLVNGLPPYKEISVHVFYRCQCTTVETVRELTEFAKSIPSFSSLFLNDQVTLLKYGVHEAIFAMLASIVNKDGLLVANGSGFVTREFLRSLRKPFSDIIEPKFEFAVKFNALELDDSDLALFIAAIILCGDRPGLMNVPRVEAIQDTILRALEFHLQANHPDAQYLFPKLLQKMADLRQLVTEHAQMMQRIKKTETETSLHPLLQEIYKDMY
human Retinoic Acid Receptor beta (RARb), RARB (gene 5915), sequence (P10826 whole entry, looked up, the tested form may be a part): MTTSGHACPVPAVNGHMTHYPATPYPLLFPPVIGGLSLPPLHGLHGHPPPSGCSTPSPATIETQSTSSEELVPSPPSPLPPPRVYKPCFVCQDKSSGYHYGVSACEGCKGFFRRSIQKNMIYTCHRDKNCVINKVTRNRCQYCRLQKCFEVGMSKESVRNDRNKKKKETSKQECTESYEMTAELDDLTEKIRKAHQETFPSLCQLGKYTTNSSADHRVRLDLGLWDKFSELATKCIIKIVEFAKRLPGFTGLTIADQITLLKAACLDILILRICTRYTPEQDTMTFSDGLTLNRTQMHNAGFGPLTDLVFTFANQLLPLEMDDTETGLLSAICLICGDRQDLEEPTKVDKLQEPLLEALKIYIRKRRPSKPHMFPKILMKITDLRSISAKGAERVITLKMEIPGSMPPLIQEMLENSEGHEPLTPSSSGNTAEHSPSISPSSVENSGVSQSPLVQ

For `Oc1ccc(Cl)cc1Cl`, the molecule was classed as inactive in [1], in experiment [2], in [4], in experiment [5], in experiment [6] and in experiment [7]. In addition, the outcome in experiment [8], in [9], in experiment [10], in [11], in experiment [12] and in experiment [13] was inactive. In experiment [3], the AC50 is 36.3 µM (active).

With `CCSC(=O)N(CC)C1CCCCC1`, the result in experiment [1], in experiment [2], in experiment [14], in [3], in experiment [4] and in experiment [6] was inactive. Besides, the outcome in [7], in [8], in [9], in experiment [11], in [12] and in experiment [13] was inactive. The result in experiment [15] was inactive.

`Nc1ccc(-c2ccc(N)cc2)cc1`: the call in [1], in experiment [2], in experiment [3], in [4], in [5] and in experiment [7] was inactive. Moreover, the outcome in experiment [8], in experiment [9], in experiment [11], in experiment [16], in experiment [12] and in experiment [13] was inactive. The call in experiment [15], in experiment [17] and in experiment [18] was inactive. Moreover, in [6], the AC50 was 3.97 µM (active).

In the case of `O=S(=O)(O)C(F)(F)C(F)(F)C(F)(F)C(F)(F)C(F)(F)C(F)(F)F`, the outcome in experiment [1], in experiment [2], in experiment [14], in experiment [4], in experiment [5] and in experiment [6] was inactive. The outcome in [7], in [8], in experiment [9], in experiment [19], in experiment [11] and in [12] was inactive. Moreover, the molecule was called inactive in experiment [15] and in experiment [18]. In addition, the AC50 in experiment [3] was 132 µM (active) [middle of 4 runs]; in experiment [13], 32.5 µM (active) and 79.5 µM (active) and 61.7 µM (active).

As for `CCOC(=O)C(O)(c1ccc(Cl)cc1)c1ccc(Cl)cc1`, the outcome in experiment [1], in [2], in [14], in [3], in [4] and in experiment [5] was inactive. The call in experiment [19] and in experiment [17] was inactive. For the same molecule, the AC50 is 33.5 µM (active) in experiment [6]; 31.7 µM (active) in experiment [7]; 34.7 µM (active) in [8]; 34.6 µM (active) in [9]; 37.9 µM (active) in experiment [11]; 30.1 µM (active) in [12]. Moreover, the half-maximal activity concentration (AC50) is 11.1 µM (active) in experiment [13] and 18.3 µM (active) in experiment [15].

In the case of `O=C(O)C(F)(F)C(F)(F)C(F)(F)C(F)(F)C(F)(F)C(F)(F)C(F)(F)C(F)(F)F`, the result in experiment [1], in experiment [2], in [4], in experiment [5], in [6] and in experiment [7] was inactive. The outcome in experiment [8], in [9], in [19], in experiment [11], in experiment [12] and in experiment [17] was inactive. Further, the result in [18] was inactive. In addition, the half-maximal activity concentration (AC50) in experiment [3] is 50.9 µM (active) and 35.5 µM (active) and 13 µM (active); in experiment [4] it was 50 µM (active); in experiment [5], 217 µM (active); in experiment [6] it was 30 µM (active) and 46 µM (active); in [7], 25 µM (active) and 51.6 µM (active); in experiment [8] it was 49.5 µM (active) and 30 µM (active). In addition, the AC50 was 40.2 µM (active) and 43.3 µM (active) in experiment [9]; 15.9 µM (active) and 27.4 µM (active) and 22.5 µM (active) in experiment [10]; 49.7 µM (active) and 48 µM (active) in experiment [12]; 43.4 µM (active) and 70 µM (active) and 42.3 µM (active) in [13]; 47.5 µM (active) and 104 µM (active) and 50 µM (active) in experiment [15].
